Several values for one entry are separate records, joined by “and”; a condition that tells them apart may be missing. Equal values may be shown once. Where a name gives a salt, the structure may show the parent alone.
Columns and labels:
Assay in all cases: cell viability relative to vehicle control; higher = less cytotoxic
Conditions in all cases: 10 µM
[1] = system: K562
Summary of the method: (§1)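 Screening covered the Selleck bioactive, kinase and epigenetic probe libraries, less identity-inconsistent compounds, on CRISPR-edited mutant clones and isogenic wild-type clones of four leukaemia lines. Cells, at 2000 per well in 50 µL medium, received a single 10 µM acoustically dispensed dose. After 48 h the supernatant was removed and CellTiter-Glo luminescence was read. Viability was analysed in Genedata Screener as percent of the on-plate vehicle control.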

[2] = system: MARIMO
Summary of the method: as §1

[3] = system: MOLM14
Summary of the method: as §1

[4] = system: OCI-AML2
Summary of the method: as §1

Structure (SMILES)	cell viability ([1]; SRSF2 genotype: SRSF2 P95H/wt)	cell viability ([1]; SRSF2 genotype: SRSF2 wt/wt)	cell viability ([2]; SRSF2 genotype: SRSF2 P95H/wt)	cell viability ([2]; SRSF2 genotype: SRSF2 wt/wt)	cell viability ([3]; SRSF2 genotype: SRSF2 P95H/wt)	cell viability ([3]; SRSF2 genotype: SRSF2 wt/wt)	cell viability ([4]; SRSF2 genotype: P95H/wt)	cell viability ([4]; SRSF2 genotype: wt/wt)
O=C1CCc2cc(OCCCCc3nnnn3C3CCCCC3)ccc2N1 [Cilostazol]	97.9% and 98.4%	96.8%	103%	102%	100%	101%	109%	97.9%
CC(C)c1c(-c2ccccc2)nc2c(C#N)c[nH]n2c1=O	105% and 99.3%	108%	103%	93.5%	97.8%	98.8%	103%	101%
O=C1CCC(N2C(=O)c3ccccc3C2=O)C(=O)N1 (stereo not drawn) [Thalidomide]	92.1% and 86.8%	84.5%	83.2%	86.4%	87.5%	86.7%	93.8%	91.4%
Nc1ccc(-c2ccc3ncc4ccc(=O)n(-c5cccc(C(F)(F)F)c5)c4c3c2)cn1 [Torin 2]	13.4% and 21.3%	16.9%	16.5%	20.9%	1.07%	2.53%	1.62%	7.04%
C1=N/C2=N/c3ccc(OCCN4CCCC4)c(c3)COC/C=C/COCc3cccc(c3)C(=C1)N2 [Pacritinib (SB1518)]	3.78% and 2.31%	4.47%	0.41%	0.42%	0.21%	0.25%	0.2%	0.32%
NC(=O)c1ccc[n+]([O-])c1 [Nicotinamide N-oxide]	110%	111%	107%	109%	98.7%	105%	112%	101%
Cc1c(C)c2c(c(C)c1OC(=O)CCC(=O)OCCOCCOCCO)CCC(C)(CCCC(C)CCCC(C)CCCC(C)C)O2 (stereo not drawn) [Tocofersolan]	78.2% and 80.7%	92.4%	80.3%	63.5%	87.2%	97.2%	59.5%	77.4%
CC(=O)OC(C)(C)CCC(=O)[C@](C)(O)[C@H]1[C@H](O)C[C@@]2(C)[C@@H]3CC=C4[C@@H](C[C@H](O)[C@@H](O)C4(C)C)[C@]3(C)C(=O)C[C@]12C [Curcurbitacin IIA]	67.7% and 75.2%	77.4%	80.9%	87.6%	34.7%	22.4%	21.4%	28.8%
NC(=O)c1ccc(-c2nc(-c3ccccn3)c(-c3ccc4c(c3)OCO4)[nH]2)cc1	103% and 105%	97.9%	100%	106%	102%	97.9%	109%	98.3%
O=C(CCCCCCC(=O)N/N=C/c1ccc(N(c2ccccc2)c2ccccc2)cc1)NO	38.5% and 60.9%	54.6%	65.8%	18.7%	1.58%	1.31%	0.64%	1.98%
CC1=C(C(=O)Nc2ccc3[nH]ncc3c2)C(c2ccc(F)cc2)NC(=O)N1 (stereo not drawn)	101% and 97.9%	110%	102%	99.9%	38.5%	91.7%	33.7%	51.5%
CN1CCN(C2=Nc3cc(Cl)ccc3Nc3ccccc32)CC1 [Clozapine (Clozaril)]	85.7% and 106%	98.8%	104%	94.4%	101%	106%	100%	98.1%
COc1ccc(C2=N[C@@H](c3ccc(Cl)cc3)[C@@H](c3ccc(Cl)cc3)N2C(=O)N2CCNC(=O)C2)c(OC(C)C)c1 [Nutlin-3]	91.4% and 99.4%	89.2%	87.4%	93.3%	0.14%	1.06%	9.37%	32.1%
Cn1c(-c2ccccc2C(F)(F)F)nnc1C12CCC(c3noc(C4CC(F)(F)C4)n3)(CC1)CC2	87.3% and 92.5%	84.7%	88%	99.8%	79.8%	87.7%	99%	94.8%
CC(=O)OCC1=C(C(=O)O)N2C(=O)[C@@H](NC(=O)Cc3cccs3)[C@H]2SC1 [Cephalothin]	94.9% and 98.7%	96.1%	95.8%	100%	94.7%	101%	95.1%	104%
O=C(O)Cc1cccc(OCCCN(Cc2cccc(C(F)(F)F)c2Cl)CC(c2ccccc2)c2ccccc2)c1	98.2% and 93.9%	92.9%	97.9%	113%	88.6%	96.7%	90.9%	98.5%
N#Cc1cc2cc(CN3CCC(Nc4ncnc5sc(CC(F)(F)F)cc45)CC3)ccc2[nH]1	3.53% and 2.57%	19.3%	44.3%	51.2%	22.6%	23.4%	0.63%	21.5%
CC=Cc1cc(OC)c2c(c1)C(C)C(c1ccc(O)c(OC)c1)O2 (stereo not drawn) [Dehydrodiisoeugenol]	90.2% and 91.2%	90.4%	89.4%	95.5%	83.3%	97.8%	75.8%	78.8%
Cn1cnc2c(F)c(Nc3ccc(Br)cc3F)c(C(=O)NOCCO)cc21	84.2% and 92.4%	79.5%	41%	38.6%	45.8%	28.9%	39.5%	42.5%
C[C@]12CCC3=C4CCC(=O)C=C4CC[C@H]3[C@@H]1CC[C@@]2(O)CC#N [Dienogest]	104% and 96.7%	102%	93%	107%	100%	103%	104%	106%
COc1ncc(-c2ccc3nccc(-c4ccnnc4)c3c2)cc1NS(=O)(=O)c1ccc(F)cc1F	31.8% and 30.2%	34.8%	26.4%	24.1%	1.48%	11.9%	0.26%	1.55%

Structure (SMILES)	cell viability ([1]; SRSF2 genotype: SRSF2 P95H/wt)	cell viability ([1]; SRSF2 genotype: SRSF2 wt/wt)	cell viability ([2]; SRSF2 genotype: SRSF2 P95H/wt)	cell viability ([2]; SRSF2 genotype: SRSF2 wt/wt)	cell viability ([3]; SRSF2 genotype: SRSF2 P95H/wt)	cell viability ([3]; SRSF2 genotype: SRSF2 wt/wt)	cell viability ([4]; SRSF2 genotype: P95H/wt)	cell viability ([4]; SRSF2 genotype: wt/wt)
CC1(C)O[C@@H]2C[C@H]3[C@@H]4CCC5=CC(=O)C=C[C@]5(C)[C@@]4(F)[C@@H](O)C[C@]3(C)[C@]2(C(=O)CO)O1 [Triamcinolone Acetonide]	101% and 100%	102%	107%	97.1%	100%	95.3%	114%	115%
COc1cc2nccc(Oc3ccc(NC(=O)c4cn(C(C)C)c(=O)n(-c5ccc(F)cc5)c4=O)cc3F)c2cc1OC	30.1% and 27.1%	48.2%	102%	102%	27.7%	43.7%	70.4%	80.4%
CN1CCN(c2nc(C3=C(c4c[nH]c5ccccc45)C(=O)NC3=O)c3ccccc3n2)CC1 [Sotrastaurin (AEB071)]	88.8% and 91.3%	81.6%	72.4%	80.5%	30.8%	21.6%	32.8%	50.3%
CC(C)c1ccccc1Cc1cc(C(=O)Nc2ccc(S(=O)(=O)c3ccccc3C(C)(C)C)cc2)c(O)c(O)c1O	8.56% and 5.5%	7.92%	17.6%	18.2%	4.45%	1.48%	2.91%	8.83%
CCCCCCNC(=O)Nc1ccc(S(=O)(=O)Nc2ccc(CCNC[C@H](O)COc3ccc(O)cc3)cc2)cc1	72.8% and 83.3%	82.8%	89.2%	91.4%	75.5%	75.4%	74.2%	71%
Cc1nnsc1C(=O)Nc1ccc(-n2nc(C(F)(F)F)cc2C(F)(F)F)cc1	78.2% and 82%	76.3%	86.6%	98.2%	107%	99.1%	76.6%	89.2%
COc1ccc(C(=O)Nc2sc3c(c2C(N)=O)CCCC3)cc1OC	95.4% and 96.5%	91.5%	93.8%	91.9%	79.8%	93%	85.2%	81.4%
CCc1c(Cl)c(O)c(Cl)c(O)c1C(=O)O[C@H]1[C@H](O)[C@H](OC)[C@H](OC/C2=C\C=C\C[C@H](O)/C(C)=C/[C@H](CC)[C@@H](O[C@@H]3OC(C)(C)[C@@H](OC(=O)C(C)C)[C@H](O)[C@@H]3O)/C(C)=C/C(C)=C/C[C@@H]([C@@H](C)O)OC2=O)O[C@@H]1C [Fidaxomicin]	81.3% and 80.5%	78.3%	86.2%	91.3%	74.9%	84.6%	110%	100%
CC1(C)O[C@@H]2[C@@H](CO[C@@]3(COS(N)(=O)=O)OC(C)(C)O[C@@H]23)O1 [Topiramate]	99.1% and 107%	99.3%	104%	106%	107%	105%	104%	113%
CC(C)(C)n1nc(-c2ccc(Cl)cc2)c2c(N)ncnc21	56.2% and 78.5%	63.3%	84.6%	104%	66%	67.3%	80%	78.3%
CCOCCn1c(C2CCN(CCc3ccc(C(C)(C)C(=O)O)cc3)CC2)nc2ccccc21 [Bilastine]	105% and 108%	113%	107%	104%	107%	106%	108%	96.2%
O=C(Nc1ccc(O)cc1)c1ccccc1O [Osalmid]	98.1% and 108%	98.3%	93%	95.8%	107%	109%	99%	87.3%
O=c1oc2cc(O)ccc2s1 [Tioxolone]	95.7% and 106%	105%	103%	101%	101%	103%	102%	97.4%
CC(C)(C)OC(=O)Nc1ccc(-c2cc(C(=O)NCCCCCCC(=O)NO)no2)cc1	1.43% and 12.4%	5.74%	9.27%	11.5%	0.79%	0.64%	1.39%	2.31%
O=C(O)c1ccc(-n2nc(-c3ccccc3O)nc2-c2ccccc2O)cc1 [Deferasirox (Exjade)]	93.5% and 95.5%	76.4%	60.3%	74%	83.5%	60%	58.3%	67.8%
O=C(/C=C/c1cncc(F)c1)c1c(-c2ccccc2)c2cc(Cl)ccc2[nH]c1=O	6.82% and 5.38%	2.2%	3.3%	0.38%	0.08%	0.04%	0.13%	0.16%
CN1[C@@H]2CC[C@H]1C[C@@H](OC(=O)c1c[nH]c3ccccc13)C2 [Tropisetron HCl]	97.5% and 100%	96.6%	102%	102%	104%	102%	101%	105%
CCN(CC)CCCC[C@H](NC(=O)[C@H](CC(C)C)NC(=O)[C@H](C)NC(=O)[C@H](Cc1ccccc1)NC(=O)c1ccc(C(C)(C)C)cc1)C(=O)N[C@@H](CO)C(=O)OC	88.1% and 85%	84.6%	86.1%	99%	83.2%	92%	90.4%	113%
O=C(O)CSc1cc(NS(=O)(=O)c2ccc(Br)cc2)c2ccccc2c1O	86.4% and 79.9%	94.8%	95.5%	94.5%	73.9%	89.3%	97.9%	107%
COc1ccc2c(c1)c(C1=C(c3c[nH]c4ccccc34)C(=O)NC1=O)cn2CCCN(C)C	84.2% and 80.9%	74.5%	69.8%	85.8%	30.9%	25.9%	31.8%	49.9%

Source: the supplement of paper PMC10981050
